KB-V1 cytotox – qHTS assay for MDR1-selective chemotherapeutics: Primary screen using the drug-selected MDR subline cells KB-V1. Potency, µM (highest dose often 46.1 µM), usual class: cytotoxic. 400,000 compounds, 3.4% hits. KB-V1 MDR cells viability, CellTiter-Glo, 72 h. AID 1347076, 2019; also: nearly all actives have a fitted effect of over 60% in size
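In this primary screen, KB-V1 cells overexpressing P-gp are incubated with library compounds (lowest to highest concentration) for 72 h at 37 degrees C before a luminescent ATP viability read.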
KB-3-1 cytotox – qHTS assay for MDR1-selective chemotherapeutics: Primary screen using the parental adenocarcinoma cell KB-3-1. KB-3-1 viability, CellTiter-Glo ATP luminescence, 72 h. AID 1347075, 2019. Potency, µM (doses to about 46.1 µM), hits mostly cytotoxic. 400,000 compounds, 1.4% hits; also: nearly all actives have a fitted effect of over 60% in size
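Cytotoxicity measured as CellTiter-Glo luminescence after 72 h at 37 C. Compound titrations were pinned onto drug-naive KB-3-1 parental adenocarcinoma cells grown in DMEM with 10% FBS, and normalized data fitted to concentration-response curves.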
TDP1 cell CPT – qHTS for Inhibitors of human tyrosyl-DNA phosphodiesterase 1 (TDP1): qHTS in cells in presence of CPT | 420,000 compounds, 12% hits | chicken DT40 Tdp1-/-;hTDP1 cells + 20 nM CPT, ATP luminescence, 48 h | Potency, µM (series often up to 46.2 µM), for inactives: at the highest dose activity change, negative = growth inhibition, hits mostly inhibitors; also: nearly all actives have a fitted effect of over 55% in size
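Chicken DT40 Tdp1-/- cells stably complemented with human TDP1 were seeded at 400 cells/well in medium containing 20 nM camptothecin, exposed to pin-transferred compounds, and grown at 37 °C for at least 48 hr. Viability was read as ATP luminescence.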
HT1080NT lethal – qHTS for induction of synthetic lethality in tumor cells producing 2HG: qHTS for the HT-1080-NT fibrosarcoma cell line. HT-1080-NT fibrosarcoma viability, CellTiter-Glo ATP luminescence, 48 h. Potency, µM (top dose mostly 46.1 µM), inactives show at the highest dose activity, negative = less viability, actives largely listed as cytotoxic. 360,000 compounds, 1.6% hits. AID 686970, 2013;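 also: NT is the 2HG producing partner of a matched IDH1 knockdown line; 0% = DMSO-treated cells and -100% = media-only wells without cells; nearly all actives have a fitted effect of over 55% in size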
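Toxicity toward the 2HG-producing NT line was scored as %Activity, normalised to DMSO and no-cell wells, from CellTiter-Glo luminescence after 48 hours' treatment.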
HT1080 IDH1KD tx – qHTS for induction of synthetic lethality in tumor cells producing 2HG: qHTS for the HT-1080-IDH1KD cell line | HT-1080 IDH1 knockdown viability, ATP luminescence, 48 h | Potency, µM (highest dose often 46.1 µM), for inactives: top-dose activity, negative = toxicity, actives largely listed as cytotoxic | 360,000 compounds, 2% hits | AID 686971, 2013;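 also: 0% = DMSO wells and -100% = cell-free medium wells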
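Luminescent ATP read-out (CellTiter-Glo, 10 min at room temperature) after 48 h compound exposure at 37 °C gave viability of IDH1-knockdown HT-1080 cells. Activity was normalised to DMSO and cell-free wells, then fitted as concentration-response curves.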
TDP1 cell noCPT – qHTS for Inhibitors of human tyrosyl-DNA phosphodiesterase 1 (TDP1): qHTS in cells in absence of CPT | DT40 Tdp1-/- hTDP1 cells, no CPT, ATP luminescence, 48 h | Potency, µM (series often up to 46.2 µM), for the others: at the top dose activity change, negative = growth inhibition, actives largely listed as inhibitors | 420,000 compounds, 15% hits; also: nearly all actives have a fitted effect of over 55% in size
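Chicken DT40 Tdp1-/- cells complemented with human TDP1, screened without camptothecin (DMSO vehicle only), 400 cells/well. Compounds pin-transferred, cells incubated at 37 °C for at least 48 hr. Growth read as ATP-dependent luminescence (CellTiter-Glo, 30 min at RT).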
* = called active by the depositor; i = inactive; ? = inconclusive; · = not tested or not shown. Sampled rows, rich in hits. Any-hit rate of the full collection: about 19%. Calls follow the shape of the dose curve; as a rule, active = well fitted curve in the direction sought with a large enough effect; inconclusive = small, poorly fitted or top-dose-only effect, or another doubt; inactive = no such curve, though single readings can be large; an effect the other way counts as inactive or inconclusive. Unless noted, % is scaled to controls: 0 for no effect and ±100 for the full control effect; potency is read from the fitted curve at half-maximal effect.

SMILES	KB-V1 cytotox	KB-3-1 cytotox	TDP1 cell CPT	HT1080NT lethal	HT1080 IDH1KD tx	TDP1 cell noCPT
CCCCNC(=O)CCn1c(=O)c2cccn2c2ccc(F)cc21	i	i	?	17%	14%	?
Cc1ccc(Cn2c(CO)cnc2SCc2ccc(F)cc2)cc1	i	i	10µM*	·	·	16µM*
O=C(NCCN1CCOCC1)C(=O)c1c[nH]c2ccccc12	i	i	0%	1%	0%	8%
CCn1c(SC)nc2cc(S(=O)(=O)N3CCCCC3)ccc21	i	21µM*	1.6µM*	-9%	?	-25%
COc1ccc(-c2cc3ccc(O)c(CN4CCCCC4C)c3oc2=O)cc1OC (centres undefined)	?	i	?	·	·	0%
C/C=C/c1ccc(OCC(=O)O)c(OC)c1	i	i	-2%	-27%	12%	-16%
COC(C(=O)Nc1ccccc1C(=O)N1CCOCC1)c1ccccc1 (centres undefined)	i	i	6%	-1%	7%	-19%
CCN(C(=O)c1cccs1)c1nnc(-c2ccncc2)s1	18µM*	i	?	?	7%	?
CCn1ccc2cc(S(=O)(=O)N3CCC(C(=O)NCCc4ccc(C)cc4)CC3)ccc21	i	i	?	·	·	?
C(=N\Nc1nc(N2CCOCC2)nc(N2CCOCC2)n1)/c1ccncc1	i	i	0%	0%	-3%	-18%
O=[N+]([O-])c1cccnc1N1CCC(c2cc(-c3ccc(Cl)cc3Cl)n[nH]2)CC1	i	i	18µM*	?	?	21µM*
CCCOc1ccc(CNC(=O)c2ccc3c(c2)N(Cc2ccccc2)CCS3)cc1	·	·	?	·	·	18µM*
CCOc1ccc(NC(=O)CSc2oc(-c3ccco3)nc2S(=O)(=O)c2ccc(Cl)cc2)cc1	i	i	21µM*	·	·	?
Nc1[nH][nH]c(=O)c1N=Nc1cccc(Cl)c1	?	i	-21%	-4%	-18%	-22%
Oc1c(C(Nc2ccccn2)c2ccccc2F)ccc2cccnc12 (centres undefined)	·	·	?	·	·	16µM*
CC(=O)N1CC2(CC(c3ccccc3C(F)(F)F)=NO2)CN1c1ccc(Cl)cc1 (centres undefined)	?	i	?	-5%	-7%	?
COc1ccc(CN2CCc3ccccc3C2)cc1Br	i	i	-3%	5%	-1%	?
CCC(=O)NC(Cc1ccccc1)c1ccc2c(c1)OCCCO2 (centres undefined)	13µM*	i	-3%	11%	30%	-25%
CCc1n[nH]c(=S)n1/N=C/c1c(O)ccc2ccccc12	5.8µM*	?	9%	10%	9%	0%
C[C@H]1CN(C2CCCCC2)C(=O)[C@@H]1CC(=O)NCc1ccccc1	?	i	?	0%	0%	?
CC1=C(C(=O)N(C(C)C)C(C)C)CC(CC(=O)NC(c2ccccc2)c2ccccc2)C(=O)N1CCC1=CCCCC1 (centres undefined)	?	?	26µM*	?	?	18µM*
O=C1N(Cc2ccccc2)c2ccccc2C12OCCO2	i	i	-1%	2%	7%	-24%
COc1cc(OC)cc(-c2noc(-c3csc([C@@H]4C[C@H](O)[C@@H](CO)O4)n3)n2)c1	i	i	?	7%	2%	15µM*
COc1ccc(CNC(=O)c2cnn(-c3ccc(OC)cc3)c2C2CCN(C(=O)OC(C)(C)C)CC2)cc1	i	i	?	·	·	?
CCn1c(SCC(N)=O)nc2cc(S(=O)(=O)N3CCOCC3)ccc21	i	i	-26%	20%	7%	-3%
SMILES	KB-V1 cytotox	KB-3-1 cytotox	TDP1 cell CPT	HT1080NT lethal	HT1080 IDH1KD tx	TDP1 cell noCPT
CCCc1ccc(C(=O)NNC(=O)c2ccc(Cl)cc2)cc1	i	i	4%	-3%	7%	-10%
O=C(CSc1nc2ccccc2n1Cc1cccc(C(F)(F)F)c1)NCc1ccccc1	i	i	18µM*	·	·	?
CCOC(=O)[C@H]1[C@H]2COc3ccc(Cl)cc3[C@@H]2N2C(=O)c3cc(OC)ccc3NC(=O)[C@@]12C	i	?	?	-8%	-13%	23µM*
Cc1[nH]c2ccccc2c1CN1CCC(CO)(Cc2ccccc2)CC1	i	i	13µM*	-1%	-1%	?
Cc1cc(C)n(CCC(=O)N2c3ccccc3CC2C)n1 (centres undefined)	i	i	?	-6%	-3%	?
COc1ccc(OCC(=O)Nc2cccc(-c3nc4ccccc4s3)c2C)cc1	i	i	?	·	·	?
COc1ccccc1CNC(=O)C(=O)NCC(c1cccs1)S(=O)(=O)c1ccccc1 (centres undefined)	i	i	?	·	·	16µM*
Nc1ncnc(N)c1NC(=O)c1ccc(OCc2ccccc2)cc1	i	i	-4%	7%	8%	-23%
CCc1nnc2c3ccccc3nc(N3CCN(c4cc(C)ccc4C)CC3)n12	i	?	?	·	·	1.3µM*
COc1ccccc1-c1nn(CCC(=O)Nc2ccc(C)cc2)c2nc(C)cc(C)c12	?	i	?	·	·	13µM*
O=C1CN(C(=O)c2ccc(Br)o2)C(c2ccccc2)c2cc(Br)ccc2N1 (centres undefined)	i	?	16µM*	-25%	-27%	21µM*

Source: PubChem
